Results: PubChem BioAssay AID1508625 (Wald Lab, School of Medicine, Case Western Reserve …, 2021)

Test: enhancers of NK cell killing of ovarian tumor cells, primary screen, imaging, OVCAR3, primary NK cells, calcein-AM imaging (AID 1508625);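 note: compound given to NK cells 16 h before adding targets at 1.5 to 1 ratio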
Details: OVCAR3 lysis by primary NK cells, at 5 µM; z-score: measured here: robust Z-score, single-point normalisation

Row | SMILES | corrected activity, negative = more killing | z-score
1 | CCOc1ccc(-c2n[nH]c(C(=O)NN=Cc3cccnc3)c2C)cc1 | -3.11% | -1.36
2 | Cc1oc2c(C)c3oc(=O)c(C)c(C)c3cc2c1-c1ccccc1 | -1.87% | -0.558
3 | O=C(Nc1ccc2nn(-c3cccc(Cl)c3)nc2c1)c1cccc2ccccc12 | -3.42% | -1.21
4 | COc1cccc(N2CCN(C(=O)Nc3ccc(F)cc3)CC2)c1 | -2.57% | -1.43
5 | Cc1ccc(-c2cc(C(=O)O)c3cc(Cl)ccc3n2)cc1C | -3.58% | -1.47
6 | CCCCN(C)CCn1c(=S)[nH]c2cc3c(cc2c1=O)OCO3 | -6.47% | -1.71
7 | COc1ccccc1N1CCN(C(=O)c2ccc(Cn3c(=S)[nH]c4cc5c(cc4c3=O)OCO5)cc2)CC1 | -5.34% | -1.42
